This is an account of results in PubChem BioAssay (NCATS).

Results filed as inconclusive are left out. Active and inactive are the calls of the source. Unless noted, calls follow the shape of the full dose curve.

For assay [1], the target named is Alpha-galactosidase (Coffea arabica) (UniProt Q42656). The assay can be described thus: Counterscreen for Glucocerebrosidase Inhibitors: qHTS Assay for Coffee Bean alpha-Galactosidase at pH 4.5 (AID 957; active = well fitted curve in the direction sought with a large enough effect; an effect the other way counts as inactive or inconclusive;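 also: plate controls were enzyme alone for no effect and no enzyme for full effect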). The method, boiled down: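 Green coffee bean enzyme (2 nM final) was incubated with compounds (0.7 nM to 77 uM) and 4-methylumbelliferyl alpha-D-galactopyranoside (80 uM final) in 50 mM citric acid, 0.005% Tween-20, pH 4.5, 20 min at room temperature; AC50 from Hill fits.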
Alpha-galactosidase (Coffea arabica), sequence (Q42656 whole entry, looked up): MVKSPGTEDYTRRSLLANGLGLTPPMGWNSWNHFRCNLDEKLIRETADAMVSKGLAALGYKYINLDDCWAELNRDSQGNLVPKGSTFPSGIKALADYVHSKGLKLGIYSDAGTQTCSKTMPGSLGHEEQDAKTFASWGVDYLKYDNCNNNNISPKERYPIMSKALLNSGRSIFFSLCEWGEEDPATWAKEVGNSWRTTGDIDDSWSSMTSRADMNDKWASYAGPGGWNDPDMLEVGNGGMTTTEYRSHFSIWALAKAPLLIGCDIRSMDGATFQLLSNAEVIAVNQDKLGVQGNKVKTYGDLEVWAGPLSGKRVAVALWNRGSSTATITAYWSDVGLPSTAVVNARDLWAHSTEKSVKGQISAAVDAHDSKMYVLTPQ

Assay [2] can be described thus: qHTS for Inhibitors of the Functional Ribonucleoprotein Complex (vRNP) of Lassa (LASV) Arenavirus: LASV Primary Screen - GLuc reporter signal (AID 1347082; calls by dose curve; tested in HEK293 reporter line; also: nearly all actives have a fitted effect of over 60% in size; also: potency is read from the fitted curve at half-maximal effect; as to activity change, negative = inhibition: % is scaled to controls: 0 for no effect and ±100 for the full control effect). A general note: qHTS replaces the single test concentration by a dilution series.
The nature of assay [3]: qHTS for Inhibitors of the Functional Ribonucleoprotein Complex (vRNP) of Lassa (LASV) Arenavirus: Viability assay - alamar blue signal for LASV Primary Screen (AID 1347083; calls by dose curve; tested in HEK293 reporter line; also: nearly all actives have a fitted effect of over 80% in size; also: potency is read from the fitted curve at half-maximal effect).
Assay [4] in a line: qHTS for Inhibitors of the Functional Ribonucleoprotein Complex (vRNP) of Lymphocytic Choriomeningitis Arenaviruses (LCMV): Viability assay - alamar blue signal for LCMV Primary Screen (AID 1347085; calls by dose curve; tested in HEK293 reporter line; also: nearly all actives have a fitted effect of over 80% in size; also: potency is read from the fitted curve at half-maximal effect).
Assay [5] deals with Nucleoprotein (Lymphocytic choriomeningitis virus (strain Armstrong)) (UniProt P09992). As to the kind of experiment: qHTS for Inhibitors of the Functional Ribonucleoprotein Complex (vRNP) of Lymphocytic Choriomeningitis Arenaviruses (LCMV): LCMV Primary Screen - GLuc reporter signal (AID 1347086). Also: % is scaled to controls: 0 for no effect and ±100 for the full control effect; nearly all actives have a fitted effect of over 70% in size.
Nucleoprotein (Lymphocytic choriomeningitis virus (strain Armstrong)), sequence (P09992 whole entry, looked up): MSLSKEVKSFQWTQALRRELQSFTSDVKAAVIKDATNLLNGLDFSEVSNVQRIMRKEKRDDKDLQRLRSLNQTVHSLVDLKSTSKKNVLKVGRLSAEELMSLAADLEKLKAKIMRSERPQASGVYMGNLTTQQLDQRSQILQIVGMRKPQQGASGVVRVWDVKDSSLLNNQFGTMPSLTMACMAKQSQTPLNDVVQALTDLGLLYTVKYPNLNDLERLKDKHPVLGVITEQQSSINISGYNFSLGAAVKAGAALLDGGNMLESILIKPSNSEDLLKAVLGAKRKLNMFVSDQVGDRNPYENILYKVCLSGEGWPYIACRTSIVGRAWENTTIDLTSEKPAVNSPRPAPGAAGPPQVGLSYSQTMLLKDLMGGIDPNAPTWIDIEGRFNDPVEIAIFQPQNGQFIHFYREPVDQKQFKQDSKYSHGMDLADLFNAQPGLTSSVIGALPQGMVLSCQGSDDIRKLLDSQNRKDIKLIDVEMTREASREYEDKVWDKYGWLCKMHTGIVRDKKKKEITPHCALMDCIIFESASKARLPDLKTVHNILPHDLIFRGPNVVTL
Assay [6] deals with Cytochrome P450 3A4 (Homo sapiens) (UniProt P08684). As to the kind of experiment: qHTS Assay for Inhibitors and Substrates of Cytochrome P450 3A4 (AID 884; active = well fitted curve in the direction sought with a large enough effect; an effect the other way counts as inactive or inconclusive; also: potency is read from the fitted curve at half-maximal effect; nearly all actives have a fitted effect of over 50% in size). The method, boiled down: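 20 nM human CYP3A4 with 25 uM Luciferin-PPXE (at KM) in 200 mM KPO4, preincubated 10 min with compound; NADPH regeneration started a 60 min RT reaction. Luciferin detected by luminescence, normalized to 57 uM ketoconazole as full inhibition.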
Cytochrome P450 3A4 (Homo sapiens), sequence (P08684 whole entry, looked up): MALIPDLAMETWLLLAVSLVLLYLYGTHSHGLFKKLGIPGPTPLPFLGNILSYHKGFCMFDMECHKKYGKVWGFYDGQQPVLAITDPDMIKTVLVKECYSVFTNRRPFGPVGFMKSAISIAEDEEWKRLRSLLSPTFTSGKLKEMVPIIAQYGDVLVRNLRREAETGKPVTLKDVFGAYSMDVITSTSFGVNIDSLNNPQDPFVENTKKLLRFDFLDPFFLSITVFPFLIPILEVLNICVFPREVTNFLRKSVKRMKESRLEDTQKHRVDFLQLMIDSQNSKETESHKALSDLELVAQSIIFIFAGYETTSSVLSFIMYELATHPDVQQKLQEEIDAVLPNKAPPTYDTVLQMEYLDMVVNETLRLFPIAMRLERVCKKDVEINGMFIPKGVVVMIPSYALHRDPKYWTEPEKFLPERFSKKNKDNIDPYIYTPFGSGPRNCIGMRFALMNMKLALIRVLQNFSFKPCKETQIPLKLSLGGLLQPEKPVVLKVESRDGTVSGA

For assay [7] the target is unchanged. The assay can be described thus: qHTS Assay for Activators of Cytochrome P450 3A4 (AID 885; active = well fitted curve in the direction sought with a large enough effect; an effect the other way counts as inactive or inconclusive; also: nearly all actives have a fitted effect of over 65% in size). The method, boiled down:
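Human CYP3A4 (20 nM) with Luciferin-PPXE at 25 uM (its KM) in 200 mM KPO4; 10 min compound preincubation, then NADPH regeneration and 60 min reaction at RT. Luciferin read by luminescence; normalized to 57 uM ketoconazole full inhibition.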

A short description of assay [8]: Primary qHTS for Huh7 cytotoxicity: counterscreen for inhibitors of MERS-S pseudotyped particle cell entry (AID 1479147). The note with it: outcome: dose series up to 57.1 µM unless noted.
Assay [9] in a line: Primary qHTS for inhibitors of MERS-S pseudo-typed particle cell entry (AID 1479149). Also: nearly all actives have a fitted effect of over 60% in size.
Assay [10] in a line: Primary qHTS for Vero E6 cytotoxicity: counterscreen for inhibitors of SARS-S pseudo-typed particle cell entry (AID 1479150). Also: % is scaled to controls: 0 for no effect and ±100 for the full control effect. The note with it: outcome: dose series up to 57.1 µM unless noted.
Assay [11] is described as follows: Cytotoxicity counterscreen for inhibitors of SARS-CoV-2 cell entry (AID 1645845). Also: nearly all actives have a fitted effect of over 50% in size. The method, boiled down:
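HEK293-ACE2 cells (Expi293F stably expressing human ACE2) seeded overnight, then compound for 1 h plus 48 h at 37C. Viability as ATP content by luminescence; normalized to wells with cells and media-only wells.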
A general note: Counterscreens check selectivity or assay interference.

Assay [12] concerns the target Cytochrome P450 2C19 (Homo sapiens) (UniProt P33261). As to the kind of experiment: qHTS Assay for Inhibitors and Substrates of Cytochrome P450 2C19 (AID 899; active = well fitted curve in the direction sought with a large enough effect; an effect the other way counts as inactive or inconclusive; also: potency is read from the fitted curve at half-maximal effect; nearly all actives have a fitted effect of over 60% in size). The method in brief:
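Signal comes from luciferase acting on luciferin released by CYP2C19-mediated hydroxylation of Luciferin-H EGE, 10uM (KM). Assay mix: 5nM enzyme, 50mM KPO4; 60 min at 37C with NADPH regeneration. Data normalized against 57uM ketoconazole.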

A short description of assay [13]: Validation screen for inhibitors of Lassa infection (AID 463096). Also: % is scaled to controls: 0 for no effect and ±100 for the full control effect.
Assay [14] can be described thus: Confirmatory qHTS to identify inhibitors of SARS-CoV-2 cell entry (AID 1645844). Also: potency is read from the fitted curve at half-maximal effect; nearly all actives have a fitted effect of over 45% in size. The method, boiled down: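 HEK293-ACE2 cells were pretreated 1 h with compound, then infected with MLV-based pseudoparticles bearing C-terminally truncated Wuhan-Hu-1 spike for 48 h at 37C; luciferase luminescence normalized to spike PP and bald PP wells.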
The nature of assay [15]: Primary qHTS to identify inhibitors of SARS-CoV-2 cell entry (AID 1645846). Also: nearly all actives have a fitted effect of over 45% in size. Also: potency is read from the fitted curve at half-maximal effect. The note with it: activity change, negative = inhibition: at 57.1 µM (top of the series) unless noted. The method in brief:
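Entry measured by luciferase signal 48 h after adding SARS-CoV-2-S pseudotyped MLV particles to HEK293-ACE2 cells preincubated 1 h with compounds. Normalisation: bald particles and spike particles.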

Assay [16] is described as follows: VSVG counterscreen qHTS to identify inhibitors of SARS-CoV-2 cell entry (AID 1645847). Also: potency is read from the fitted curve at half-maximal effect; nearly all actives have a fitted effect of over 65% in size. The method, boiled down: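 Luminescence read after 48 h infection at 37 C with VSV-G-pseudotyped MLV particles, following 1 h compound exposure of Expi293F cells stably expressing human ACE2; scaled between bald particle and VSV-G particle wells.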
Assay [17] addresses Alpha-galactosidase (Coffea arabica) (UniProt Q42656). As to the kind of experiment: Counterscreen for Glucocerebrosidase Inhibitors: qHTS Assay for Coffee Bean alpha-Galactosidase at pH 5.9 (AID 998; active = well fitted curve in the direction sought with a large enough effect; an effect the other way counts as inactive or inconclusive;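 also: plate controls were uninhibited enzyme for no effect and no-enzyme basal signal for full effect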). The method, boiled down:
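Green coffee bean enzyme (2 nM) with 4-methylumbelliferyl alpha-D-galactopyranoside (80 uM) in 50 mM citric acid, 0.005% Tween-20, pH 5.9, 20 min at room temperature; compounds 0.7 nM–77 uM. Stopped at pH 10, fluorescence Ex365/Em440; Hill-fit AC50.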

The nature of assay [18]: Inducers of the Endoplasmic Reticulum Stress Response (ERSR) in human glioma: Validation (AID 504836; active = well fitted curve in the direction sought with a large enough effect; an effect the other way counts as inactive or inconclusive; also: 0% is about no effect). The method, boiled down: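 Stably transfected U87-MG glioma cells carrying a GRP78-based luciferase sensor; 16 h compound incubation. Luminescence end-point read 10 min after Bright-Glo addition at room temperature.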
Assay [19] can be described thus: qHTS profiling of the MIPE4 collection as inhibitors of Plasmodium falciparum (3D7) proliferation (AID 743344; call rule not given here;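 also: scaled between DMSO vehicle wells and 0.29 µM artemisinin as full inhibition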). To be noted: P. falciparum 3D7 in erythrocytes, SYBR Green DNA fluorescence, 72 h; at 28.5 µM (top of the series) unless noted. The method in brief:
(§1)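 Erythrocytes infected with P. falciparum (0.3% parasitemia, 2.5% hematocrit) incubated with compounds 72 h at 37 C, 5% CO2. Lysis with saponin/Triton buffer containing SYBR Green I, overnight at room temperature in the dark; DNA fluorescence (485/535 nm) normalised to 0.29 uM artemisinin and DMSO.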

A short description of assay [20]: qHTS profiling of the MIPE4 collection as inhibitors of Plasmodium falciparum (DD2) proliferation (AID 743345; call rule not given here). To be noted: P. falciparum Dd2 in erythrocytes, SYBR Green DNA, 72 h; at 28.5 µM (top of the series) unless noted. The method, boiled down:
as §1

Assay [21] in a line: qHTS profiling of the MIPE4 collection as inhibitors of Plasmodium falciparum (DD2) proliferation (Rep 2) (AID 743346; call rule not given here). The note with it: P. falciparum Dd2 in erythrocytes, SYBR Green DNA, 72 h; at 28.5 µM (top of the series) unless noted. The method in brief:
as §1

A short description of assay [22]: qHTS profiling of the MIPE4 collection as inhibitors of Plasmodium falciparum (HB3) proliferation (AID 743347; call rule not given here;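 also: plate controls were DMSO vehicle wells for no effect and artemisinin wells for full effect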). The note with it: P. falciparum HB3 in erythrocytes, SYBR Green DNA, 72 h; at 28.5 µM (top of the series) unless noted. The method, boiled down: as §1

Cytochrome P450 2C19 (Homo sapiens), sequence (P33261 whole entry, looked up): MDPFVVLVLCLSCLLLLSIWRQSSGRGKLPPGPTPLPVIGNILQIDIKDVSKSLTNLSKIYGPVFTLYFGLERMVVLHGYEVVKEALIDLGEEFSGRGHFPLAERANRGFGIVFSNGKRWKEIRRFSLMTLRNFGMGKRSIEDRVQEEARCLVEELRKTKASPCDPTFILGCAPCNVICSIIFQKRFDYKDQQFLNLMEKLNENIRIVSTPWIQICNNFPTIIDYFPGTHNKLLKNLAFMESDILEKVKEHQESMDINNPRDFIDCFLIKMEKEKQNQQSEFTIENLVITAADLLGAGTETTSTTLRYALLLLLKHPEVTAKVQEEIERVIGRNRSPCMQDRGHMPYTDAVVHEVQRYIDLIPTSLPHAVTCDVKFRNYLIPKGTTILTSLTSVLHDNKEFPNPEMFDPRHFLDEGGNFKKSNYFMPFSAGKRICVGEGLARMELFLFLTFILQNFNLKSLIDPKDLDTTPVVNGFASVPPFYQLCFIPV

For the molecule `N#C/C(=C\c1ccc(O)c(O)c1)C(=O)NCCc1ccccc1`, the result in assay [1] was inactive. Also, the Potency entry in assay [2], in [3], in [4] and in assay [5] was “inactive” throughout.

Regarding `O=c1c2ccccc2oc2ccccc12`, the Potency in assay [6] was 12.6 µM (active). In addition, the Potency result in assay [7], in assay [2], in assay [3], in [4] and in [5] was “inactive” throughout.

For `CC[C@@]1(O)C[C@H](O[C@H]2C[C@H](N(C)C)[C@H](O[C@H]3C[C@H](O)[C@H](O[C@H]4CCC(=O)[C@H](C)O4)[C@H](C)O3)[C@H](C)O2)c2c(cc3c(c2O)C(=O)c2c(O)cccc2C3=O)[C@@H]1C(=O)OC`, the Potency result in assay [2], in [9] and in assay [11] was “inactive” each time. The Potency in assay [3] and in assay [4] was 0.344 µM (active) throughout. The outcome in assay [8] and in assay [10] was inactive.

Take `CN(N=O)C(=O)N[C@H]1C(O)OC(CO)[C@@H](O)[C@H]1O` (some centres undefined): the Potency in assay [12] was 7.94 µM (active). The Potency entry in assay [2], in assay [3], in assay [4] and in assay [5] was “inactive” throughout.

In the case of `CN1CCC2(CCN3CCc4c(oc5ccccc45)C3C2)N(C)C1=O` (centres undefined), the Potency result in assay [13], in assay [2], in [3] and in assay [4] was “inactive” throughout.

`CCCCOc1c(C(=O)c2c(F)cc(C)cc2F)cnc2n[nH]cc12`: the Potency was 5.44 µM (active) in assay [2]; 2.17 µM (active) in assay [3]; 7.69 µM (active) in assay [4]; 1.52 µM (active) in assay [14]; 1.12 µM (active) in assay [15]; 1.52 µM (active) in assay [16]. In addition, the Potency entry in assay [11] was “inactive”.

Turning to `CCN1C(=O)C=CC1=O`, the outcome in assay [1] and in assay [17] was inactive. Also, the Potency result in assay [2], in assay [3], in [4] and in [5] was “inactive” each time.

With `Nc1nc(OCc2ccccc2)c2[nH]cnc2n1`, the values for the Potency in [6], in [12] and in assay [4] were 7.94 µM (active), 6.31 µM (active) and 17.2 µM (active), respectively. Also, the Potency result in [7], in assay [13], in assay [2], in assay [3] and in [15] was “inactive” each time. Moreover, the molecule was called inactive in assay [17] and in assay [18]. In addition, the parasite growth, % of DMSO control in assay [19] is 83.5%. The parasite growth remaining, % of DMSO control (lower = more inhibition) in [20] amounted to 103%. In addition, the parasite growth, % of control (lower = inhibition) in assay [21] was 72.1%. The same molecule yielded a growth, % of control in assay [22] of 44%.
